About 14,000 (4.5%) of roughly 310,000 compounds showed an effect of 50% or more. Effects have a minus sign here. This excerpt belongs to a sample that is enriched for strong results.
What follows are compounds tested against human ether-à-go-go-related gene (hERG) potassium channel (human, UniProt Q12809) (assay: primary screen, population patch clamp on CHO cells stably expressing hERG; higher = less effect of the substance).
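Also: peak tail current of the secondary pulse compared with the same well before compound.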

human ether-à-go-go-related gene (hERG) potassium channel, sequence (Q12809 whole entry, looked up): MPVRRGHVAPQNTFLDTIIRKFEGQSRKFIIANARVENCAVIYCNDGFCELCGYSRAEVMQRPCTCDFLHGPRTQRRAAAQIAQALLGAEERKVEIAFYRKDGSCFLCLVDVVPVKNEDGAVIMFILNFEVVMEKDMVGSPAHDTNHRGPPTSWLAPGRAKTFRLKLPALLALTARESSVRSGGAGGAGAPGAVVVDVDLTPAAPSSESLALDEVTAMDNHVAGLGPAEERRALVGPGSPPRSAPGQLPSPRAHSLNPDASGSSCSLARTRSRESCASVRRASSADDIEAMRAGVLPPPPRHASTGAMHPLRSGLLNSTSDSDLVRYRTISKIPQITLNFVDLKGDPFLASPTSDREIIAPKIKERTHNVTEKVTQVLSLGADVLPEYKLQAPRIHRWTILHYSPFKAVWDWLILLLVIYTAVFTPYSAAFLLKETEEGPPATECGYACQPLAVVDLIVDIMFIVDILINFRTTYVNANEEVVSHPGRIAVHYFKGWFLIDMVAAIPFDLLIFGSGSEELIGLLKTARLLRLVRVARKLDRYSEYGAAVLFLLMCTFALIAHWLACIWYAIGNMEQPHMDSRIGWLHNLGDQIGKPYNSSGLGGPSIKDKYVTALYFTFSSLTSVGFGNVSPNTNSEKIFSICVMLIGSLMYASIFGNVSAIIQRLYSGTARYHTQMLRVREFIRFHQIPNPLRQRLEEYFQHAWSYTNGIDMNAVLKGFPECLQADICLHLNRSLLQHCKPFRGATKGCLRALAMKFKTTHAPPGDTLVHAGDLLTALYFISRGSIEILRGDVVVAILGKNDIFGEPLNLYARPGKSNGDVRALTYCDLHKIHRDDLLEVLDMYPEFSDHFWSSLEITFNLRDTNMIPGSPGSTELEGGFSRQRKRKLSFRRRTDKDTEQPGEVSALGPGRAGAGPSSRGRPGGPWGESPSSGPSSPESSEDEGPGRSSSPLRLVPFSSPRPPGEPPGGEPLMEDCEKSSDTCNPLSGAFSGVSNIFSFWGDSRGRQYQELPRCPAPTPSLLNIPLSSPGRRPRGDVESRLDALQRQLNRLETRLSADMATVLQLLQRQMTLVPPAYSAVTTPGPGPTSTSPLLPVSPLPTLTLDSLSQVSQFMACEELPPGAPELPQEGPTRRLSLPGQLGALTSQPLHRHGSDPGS

| SMILES | hERG current change (%, negative = inhibition) at 10uM [%] |
| --- | --- |
| COc1cccc(SCC(=O)N2CCN(c3ccccc3)CC2)c1 | -1.23 |
| CC(C)(C)c1nc(S(=O)(=O)c2ccc(Cl)cc2)c(N2CCOCC2)o1 | -14.2 |
| CCOC(=O)N1CCC(N2Cc3cccc(C(=O)NC(C)c4ccc5c(c4)OCCO5)c3C2=O)CC1 (centres unmarked) | -67.5 |
| Clc1ncc(Cn2cccn2)s1 | 10.5 |
| Cn1c2ccccc2c2c(C(=O)NCC3CCCO3)cn(C3CCCC3)c(=O)c21 (centres unmarked) | -0.664 |
| CCc1cccc(CC)c1NC(=O)CN1C2CCCC1CC(NC(=O)Nc1cccc(OC)c1)C2 (centres unmarked) | -7.7 |
| CCOCCCNC(=O)c1cc(C)nn1-c1ccccc1 | 11 |
| CCCc1nn(C)c(C(=O)Nc2ccc3ccccc3c2)c1Cl | 8.62 |
| CN1CCN(c2ccc3c(c2)S(=O)(=O)c2ccccc2C3=O)CC1 | -23.4 |
| CC(=O)c1ccc(N(C(=O)c2csnn2)C(C(=O)NC2CCCC2)c2ccccc2)cc1 (centres unmarked) | -54.9 |
| CCOC(=O)Cc1c(C)nc2c(-c3ccccc3)c[nH]n2c1=O | 2.48 |
| Cc1cc2c(C)nc(N/N=C/c3ccc([N+](=O)[O-])cc3)nc2o1 | -16.2 |
| CCC(C)C(NC(N)=O)C(=O)Nc1ccc(C)c(Cl)c1 (centres unmarked) | 10.9 |
| Cc1ccc(S(=O)(=O)N(CCCN2CCCC2=O)Cc2cc3c(C)ccc(C)c3[nH]c2=O)cc1 | -64 |
| C=CCc1ccc(OCCCCN2CCC(C)CC2)c(OC)c1 | -69.6 |
| CC(=O)Nc1sc(-c2ccccc2)nc1-c1ccccc1 | 14 |
| Cc1ccc(S(=O)(=O)N2CCN(C(=O)c3ccc(COc4ccccc4)o3)CC2)cc1 | -0.773 |
| Cc1cc(-c2ccc(C)c(S(=O)(=O)NCC3CCN(Cc4ccccc4F)CC3)c2)on1 | -52.8 |
| Cc1ccc(NC(=O)c2cc([N+](=O)[O-])ccc2N2CCOCC2)cc1C | -42.3 |
| O=C(Cc1ccccc1)NCC(=O)Nc1ccccc1Br | 16.8 |
| Cc1nonc1OCCNc1ccc([N+](=O)[O-])cc1 | -40.7 |
| Cl.OCCN1CCN(CCOc2ccccc2-c2ccccc2)CC1 | -24.1 |
| Cc1cnc(C(=O)N2CCCC(N3CCN(c4cccc(C(F)(F)F)c4)CC3)C2)cn1 (centres unmarked) | -39.7 |
